From PubChem BioAssay
G9a inh: G9a (human) methyltransferase inhibition; G9a H3K9 monomethylation, AlphaScreen, 2 h; 350,000 compounds, 8.8% hits; Q96KQ7; Potency, µM (doses to about 102 µM), for the others: at the highest dose activity, negative = inhibition, most hits filed as inhibitors; AID 504332; further: on the % scale 0 is the no-effect control and ±100 the full control effect; nearly all actives have a fitted effect of over 75% in size
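AlphaScreen detection with an anti-monomethyl H3K9 antibody quantified product after a 2 h room-temperature reaction containing 500 nM biotinylated H3K9 peptide, 20 µM SAM and 20 nM enzyme, which had been preincubated 15 min with compound.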
GLS inh: blocks human kidney-isoform glutaminase activity; O94925; GLS enzymatic activity, qHTS titration; Potency, µM (doses to about 45.5 µM), inactives show top-dose activity change, negative = inhibition, actives largely listed as inhibitors; 410,000 compounds, 0.21% hits; further: on the % scale 0 is the no-effect control and ±100 the full control effect
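Glutamate formation by hKGA was monitored fluorometrically using coupled glutamate oxidase, HRP and Amplex Red. Substrate was added as 1 mM L-glutamine solution; incubation was 30 min at RT after an initial read.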
BAZ2B inh: inhibitors of human BAZ2B bromodomain | AlphaScreen BAZ2B-H3K14Ac peptide displacement | 360,000 compounds, 4.4% hits | AID 504333 | Potency, µM (series often up to 114 µM), for inactives: top-dose activity change, negative = inhibition, most hits filed as inhibitors | Q9UIF8; further: on the % scale 0 is the no-effect control and ±100 the full control effect; nearly all actives have a fitted effect of over 60% in size
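AlphaScreen displacement of biotin-H3(5-23)K14Ac peptide (50 nM final) from BAZ2B (50 nM final) in PBS pH 7.4, 0.01% Tween-20; complex preformed 30 min RT, then compounds (top 110 uM) 30 min RT, beads 20 min dark.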
HP1b binding inh: HP1-beta chromodomain-methylated histone interaction inhibition | P83916 | AlphaScreen HP1-beta / biotin-H3K9me3 peptide binding | Potency, µM (highest dose often 114 µM), without a hit: top-dose activity change, negative = inhibition, actives largely listed as inhibitors | 390,000 compounds, 0.56% hits; further: nearly all actives have a fitted effect of over 70% in size
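HP1-beta protein (50 nM final) preincubated 30 min at room temperature with biotinylated H3(1-18)K9me3 peptide (50 nM) in PBS pH 7.4, 0.01% Tween-20, then compound added for 30 min. AlphaScreen streptavidin donor/nickel chelate acceptor beads (10 ug/mL final), 30 min dark, luminescence read.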
JMJD2A Tudor inh: blocks the human JMJD2A Tudor domain; O75164; AlphaScreen JMJD2A-Tudor / H3K4me3 peptide binding; Potency, µM (doses to about 114 µM), without a hit: top-dose activity change, negative = inhibition, usual class: inhibitors; 390,000 compounds, 4.4% hits; AID 504339; further: on the % scale 0 is the no-effect control and ±100 the full control effect; nearly all actives have a fitted effect of over 50% in size
Target sequence (O75164 whole entry, looked up, the tested form may be a part): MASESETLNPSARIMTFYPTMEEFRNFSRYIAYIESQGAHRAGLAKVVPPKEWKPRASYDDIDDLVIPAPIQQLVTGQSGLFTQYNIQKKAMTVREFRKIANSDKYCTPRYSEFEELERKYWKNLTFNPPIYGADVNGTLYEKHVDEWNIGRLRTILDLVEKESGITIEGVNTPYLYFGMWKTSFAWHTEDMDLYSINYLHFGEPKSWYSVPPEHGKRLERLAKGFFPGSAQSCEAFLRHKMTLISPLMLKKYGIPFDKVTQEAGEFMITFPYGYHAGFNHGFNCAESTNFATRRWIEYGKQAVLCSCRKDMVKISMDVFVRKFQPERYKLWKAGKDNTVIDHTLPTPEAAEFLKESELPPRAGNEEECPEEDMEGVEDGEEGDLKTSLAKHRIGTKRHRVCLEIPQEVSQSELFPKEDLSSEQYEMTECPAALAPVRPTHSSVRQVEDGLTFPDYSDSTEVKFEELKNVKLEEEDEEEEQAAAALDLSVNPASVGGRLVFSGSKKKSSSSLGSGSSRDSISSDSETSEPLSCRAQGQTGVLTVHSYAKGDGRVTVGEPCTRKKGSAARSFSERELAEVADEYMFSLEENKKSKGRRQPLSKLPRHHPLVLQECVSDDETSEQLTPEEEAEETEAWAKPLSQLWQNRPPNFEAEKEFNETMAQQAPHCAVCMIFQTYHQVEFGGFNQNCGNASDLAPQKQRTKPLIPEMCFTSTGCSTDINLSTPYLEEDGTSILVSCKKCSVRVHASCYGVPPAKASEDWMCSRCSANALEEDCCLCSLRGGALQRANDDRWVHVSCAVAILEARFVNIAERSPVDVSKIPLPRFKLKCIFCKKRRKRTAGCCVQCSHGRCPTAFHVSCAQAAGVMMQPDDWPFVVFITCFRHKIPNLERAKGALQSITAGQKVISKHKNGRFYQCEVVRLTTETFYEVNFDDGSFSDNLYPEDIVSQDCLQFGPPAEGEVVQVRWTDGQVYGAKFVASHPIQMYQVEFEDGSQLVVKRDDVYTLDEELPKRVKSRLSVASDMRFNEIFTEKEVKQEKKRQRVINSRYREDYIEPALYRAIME
* = called active by the depositor; [ ] = another dose, or the depositor's remark. Hits are enriched below; roughly 10% of the tested compounds scored in any of these assays. The call rests on the fitted dose curve; in most records, active means well fitted curve in the direction sought with a large enough effect; inconclusive means small, poorly fitted or top-dose-only effect, or another doubt; inactive means no such curve, though single readings can be large; an effect the other way counts as inactive or inconclusive. Potency means the concentration at half of the fitted maximal effect.

What do the screens show for `Cc1ccc(S(=O)(=O)SCCCSS(=O)(=O)c2ccc(C)cc2)cc1`?
GLS inh: 15%; HP1b binding inh: 7.1µM*; JMJD2A Tudor inh: 2.8µM*

How did CC1CCCN(c2ncnc3c2nnn3C)C1 (stereo unspecified) do in these assays?
G9a inh: 3%[59 µM]; GLS inh: -21%; BAZ2B inh: -1%; HP1b binding inh: 23%; JMJD2A Tudor inh: -10%

Results for COc1cc(/C=C2\SC(=O)N(CC(=O)Nc3ccc(C)cc3)C2=O)cc(Cl)c1OCC(=O)O ?
G9a inh: inconclusive; GLS inh: 7.1µM*; BAZ2B inh: 14µM*; HP1b binding inh: 14µM*; JMJD2A Tudor inh: 11µM*

What do the screens show for `Cc1ccc(S(=O)(=O)N2CCN(S(=O)(=O)c3ccc4c(c3)OCCCO4)CC2)cc1`?
HP1b binding inh: 12%[57 µM]; JMJD2A Tudor inh: -26%[57.1 µM]

What do the screens show for `Cc1cc(OCCCn2cnc3ccccc3c2=O)ccc1[N+](=O)[O-]`?
G9a inh: 5%[59 µM]; GLS inh: -12%; BAZ2B inh: 7%; HP1b binding inh: 28%; JMJD2A Tudor inh: 2%

Results for CCOC(=O)c1c(NC(=O)c2ccccc2Cl)sc2c1CCc1ccccc1-2 ?
G9a inh: 4.5µM*; GLS inh: 10µM*; BAZ2B inh: 25%; HP1b binding inh: 13%; JMJD2A Tudor inh: 8%

How did CCOC(=O)c1c(NC(=O)COc2ccc(Cl)cc2Cl)sc2c1CCCCC2 do in these assays?
G9a inh: 9%[59 µM]; GLS inh: -7%; BAZ2B inh: 2%; HP1b binding inh: 43%; JMJD2A Tudor inh: 4%

Results for c1ccc(-c2nnc(-c3ccccn3)nn2)nc1 ?
GLS inh: -3%; HP1b binding inh: 38%; JMJD2A Tudor inh: -24%[11.4 µM]

Results for O=C(Nc1nnc(CSCc2ccccc2F)s1)c1cccc([N+](=O)[O-])c1 ?
G9a inh: 18%[59 µM]; GLS inh: 20%; BAZ2B inh: 9%; HP1b binding inh: 32%; JMJD2A Tudor inh: -20%

How did NC(=O)NC(=O)CC1S/C(=N/N=C2/NC(=O)CS2)NC1=O (stereo unspecified) do in these assays?
G9a inh: 5µM*; GLS inh: 1%; BAZ2B inh: 20µM*; HP1b binding inh: 21%; JMJD2A Tudor inh: 28µM*

Results for COc1ccc(NC(=O)c2oc3ccccc3c2NC(=O)Cc2coc3cc(C)ccc23)cc1 ?
G9a inh: -4%[59 µM]; GLS inh: -1%; BAZ2B inh: -7%; HP1b binding inh: 36%; JMJD2A Tudor inh: -16%

What do the screens show for `Cc1nn(Cc2ccc(Cl)cc2)c2sc(C(=O)O)cc12`?
G9a inh: 1µM*; GLS inh: 23%; BAZ2B inh: -20%; HP1b binding inh: -1%; JMJD2A Tudor inh: -23%

Results for CC(C)c1ccc(S(=O)(=O)/N=C2/C=CC(=O)c3ccccc32)cc1 ?
G9a inh: 11µM*; BAZ2B inh: 7.9µM*

What do the screens show for `CCn1c(C(=O)Nc2cc(C)cc(C)c2)cc2sc(Cl)cc21`?
G9a inh: 0%[59 µM]; GLS inh: -2%; BAZ2B inh: 5%; HP1b binding inh: 44%; JMJD2A Tudor inh: -1%

How did CC(=O)Nc1ccc(Nc2ccc3c4c(cc(=O)n3C)-c3ccccc3C(=O)c24)cc1 do in these assays?
G9a inh: inconclusive; GLS inh: 5%; BAZ2B inh: inconclusive; HP1b binding inh: -27%; JMJD2A Tudor inh: -32%

What do the screens show for `Cc1[nH]c(=O)cc2ccccc12`?
G9a inh: 25µM*; GLS inh: -2%; BAZ2B inh: -29%; HP1b binding inh: 54%; JMJD2A Tudor inh: 5%

How did CO/N=C(\C(=O)O)c1csc(NN=C(C)C)n1 do in these assays?
G9a inh: 22µM*; GLS inh: 11%; BAZ2B inh: -19%; HP1b binding inh: inconclusive; JMJD2A Tudor inh: 22µM*
